Screens (PubChem)
GluA2 TARP mod: GluA2-stargazin AMPA receptor complex modulation; O88602+P19491; 40,000 compounds, 3.5% hits; calls only at 30 µM; HEK293 GluA2+stargazin, membrane potential dye (FDSS), glutamate EC50; hits were called plate by plate, in both directions;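 active means any of four per-well response measures lying three or more SD from its plate-wide compound average, in either direction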
GIRK2 activator: Activators of human GIRK2-containing channels. HEK293 GIRK2/NPY4 cells, thallium flux fluorescence. P48051. activation (% efficacy), % for hits at 37.5 µM. 34,000 tested, under 10 active;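 active means primary screen hit, no activity in plain HEK293 cells, and in GIRK2-only cells above 5% efficacy rising with concentration; inactive means the rest, including fluorescent compounds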;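 further: efficacy is normalized control-subtracted fluorescence 15 s after thallium addition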
Target sequence (P48051 whole entry, looked up): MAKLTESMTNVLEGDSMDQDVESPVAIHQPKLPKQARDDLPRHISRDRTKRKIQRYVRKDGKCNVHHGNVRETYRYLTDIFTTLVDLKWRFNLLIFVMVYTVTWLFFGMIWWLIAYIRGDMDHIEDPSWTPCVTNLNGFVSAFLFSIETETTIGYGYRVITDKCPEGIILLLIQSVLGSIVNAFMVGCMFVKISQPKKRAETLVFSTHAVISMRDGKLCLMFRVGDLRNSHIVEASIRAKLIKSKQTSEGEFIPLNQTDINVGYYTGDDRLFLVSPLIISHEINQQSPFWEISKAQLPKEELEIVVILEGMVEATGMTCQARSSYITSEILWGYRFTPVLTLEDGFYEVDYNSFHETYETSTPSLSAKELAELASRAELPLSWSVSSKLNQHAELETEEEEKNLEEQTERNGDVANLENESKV
Calls only; . = inactive; / = no result given; + = active, no number; ! = not confirmed by another sample. The entries come from a sample that favours hits as a whole.

SMILES | GluA2 TARP mod | GIRK2 activator
Cn1c(CSc2nc(N)cc(N)n2)nnc1SCC(=O)NC1CCCCC1 | . | /
C=CCn1c(=O)c2c(nc3n(-c4cc(OC)ccc4OC)c(-c4ccccc4)cn23)n(C)c1=O | . | .
CCSc1ccccc1C(=O)NC1CNC(=O)C1 (stereo not given) | . | /
CN1C(=O)C2C(c3ccc([N+](=O)[O-])cc3)NN(C)C2C1=O (stereo not given) | + | /
COc1ccc(Cl)cc1C(=O)N1CCC(c2ccccc2)C1 (stereo not given) | . | /
Cc1ccc(NC(=O)C(=O)Nc2ccc(C(N)=O)cc2)cc1N1CCCC1=O | . | .
COc1ccc(/C=C2\SC(=S)N(c3cccc(C)c3C)C2=O)cc1OC | . | /
O=C(Cn1c(-c2cnccn2)nc2ccccc21)Nc1ccc(F)c(Cl)c1 | + | .
COC(CNC(=O)C1COCC(=O)N1Cc1ccccc1)OC (stereo not given) | . | .
CC(C)NC(=O)c1ccc2c(=O)n(Cc3ccccc3)c3nnc(SCC(N)=O)n3c2c1 | + | .
COc1ccc(-c2cc(C(=O)O)c3[nH]c(C)nc3n2)cc1 | / | .
CC(=O)N1CC(C(=O)Nc2ccc3c(c2)OCCO3)C1 | . | .
COc1ccc(C)cc1NC(=O)CN1CCN(CC(=O)Nc2ccccc2Cl)CC1 | . | /
CCOC(=O)c1ccccc1NC(=O)CN1CCCN(Cc2ccccc2Cl)S1(=O)=O | + | .
CSc1ccccc1C(=O)N(C(=O)N1CCCCC1)c1ccc(Cl)cc1 | . | /
CCN1CCN(CC(O)COc2cccc3ccccc23)CC1 (stereo not given) | . | /
CCOc1ccccc1C(=O)N1CCN(c2ncnc3c2nnn3-c2ccc(OC)cc2)CC1 | + | /
Cc1ccc(C)c(Cn2c(=O)c3c(nc4n(CCCN(C)C)c(C)c(C)n34)n(C)c2=O)c1 | . | .
COc1ccc(-c2cc(CC(=O)NCCN3CCOCC3)no2)cc1 | / | .
Cc1ccc(Cn2c(=O)c3c(nc4oc(-c5ccc(F)cc5)cn43)n(C)c2=O)cc1 | + | .
Cc1ccc(C)c(N2C(=O)N(Cc3ccc(Br)cc3F)C3CS(=O)(=O)CC32)c1 (stereo not given) | . | /
C#CC1(OCC(O)CN2CCC(C(=O)OCC)CC2)CCCCC1 (stereo not given) | . | .
COc1cccc(C(CNC(=O)c2cccc([N+](=O)[O-])c2C)N2CCOCC2)c1 (stereo not given) | + | .
COC(=O)c1cc(-c2ccco2)nc2c1c(-c1cccs1)nn2C1CCS(=O)(=O)C1 (stereo not given) | / | .
O=C(/C=C/c1ccccc1)NCC1CCN(C(=O)c2cc3ccccc3o2)CC1 | + | .
SMILES | GluA2 TARP mod | GIRK2 activator
O=C(COc1ccc(Cl)cc1Cl)NCCNc1ccc(Nc2ccncc2)nn1 | . | .
Cn1nc(CNC(=O)c2ccccc2C(=O)c2ccccc2)c2ccccc2c1=O | . | .
CCC/C(O)=C(\C#N)c1nc2ccccc2[nH]1 | + | .
Cc1ccc(-n2ccnc2N2CCN(C(=O)c3ccc(C)c(C)c3)CC2)cc1 | + | .
COC(=O)c1ccccc1NC(=O)Cn1cc(-c2ccccc2)c(N2CCOCC2)n1 | + | .
O=C(Nc1nc2ccc([N+](=O)[O-])cc2s1)c1ccc(=O)n(Cc2ccccc2)c1 | + | .
COc1ccc(N2CC(C)Cn3c2nc2c3c(=O)n(Cc3ccc(C)cc3)c(=O)n2C)cc1 (stereo not given) | . | /
O=C(Nc1ccc2c(c1)N(C(=O)C1CC1)CC2)c1ccc(Cl)c(Cl)c1 | + | .
O=C(NCC(=O)c1cccs1)c1ccc(COc2ccccc2)o1 | . | /
CSCCC(C)(O)CNS(=O)(=O)c1ccc(Br)s1 (stereo not given) | . | /
COc1ccccc1CNS(=O)(=O)c1cc2c3c(c1)CCN3C(=O)CC2 | . | .
CC1(C)N=C(SCC(=O)Nc2ccc(F)cc2F)C(c2ccc(Cl)cc2)=N1 | + | .
COCCNC(=O)Cn1nc2c(c1NC(=O)C1(c3ccc(Cl)cc3)CCCC1)CSC2 | + | .
CCOc1cc(S(=O)(=O)NCc2ccccn2)ccc1Br | . | /
O=C(CCCCn1c(=O)[nH]c2ccccc2c1=O)NC1CCCCCC1 | . | .
COc1ccc(C2(CNC(=O)Cc3cccs3)CCCC2)cc1 | / | .
O=C(Nc1ccccc1)c1cccc2nc3ccccc3nc12 | + | /
O=C(c1cccs1)N(C(=O)N1CCCCC1)c1cccc(Cl)c1 | . | .
COC(=O)N1CCC(CNC(=O)/C=C/c2cccs2)CC1 | . | .
CN1CCOc2ccc(NC(=O)c3ccno3)cc2C1=O | . | .
CCOC(=O)c1c(C)cc(=O)[nH]c1C | . | .
COc1cc(CSc2c(CC(C)C)cnc3c2c(=O)n(C)c(=O)n3C)cc(OC)c1 | + | /
Cc1cc([N+](=O)[O-])ccc1NC(=O)c1ccc(=O)n(Cc2ccc(F)cc2)c1 | . | .
